According to ChEMBL document CHEMBL1201862, “PubChem BioAssay data set” (2004):
Out of some 400,000 compounds screened, about 2,100 (0.53%) were called active. Not shown: some 14% with an inconclusive outcome. No rule for the calls is given here. The sample as a whole holds a higher share of actives than the screen did.

target: Ataxin-2 (Homo sapiens) (UniProt Q99700); test: qHTS for Inhibitors of ATXN expression.; type: functional
Sequence (Q99700 whole entry): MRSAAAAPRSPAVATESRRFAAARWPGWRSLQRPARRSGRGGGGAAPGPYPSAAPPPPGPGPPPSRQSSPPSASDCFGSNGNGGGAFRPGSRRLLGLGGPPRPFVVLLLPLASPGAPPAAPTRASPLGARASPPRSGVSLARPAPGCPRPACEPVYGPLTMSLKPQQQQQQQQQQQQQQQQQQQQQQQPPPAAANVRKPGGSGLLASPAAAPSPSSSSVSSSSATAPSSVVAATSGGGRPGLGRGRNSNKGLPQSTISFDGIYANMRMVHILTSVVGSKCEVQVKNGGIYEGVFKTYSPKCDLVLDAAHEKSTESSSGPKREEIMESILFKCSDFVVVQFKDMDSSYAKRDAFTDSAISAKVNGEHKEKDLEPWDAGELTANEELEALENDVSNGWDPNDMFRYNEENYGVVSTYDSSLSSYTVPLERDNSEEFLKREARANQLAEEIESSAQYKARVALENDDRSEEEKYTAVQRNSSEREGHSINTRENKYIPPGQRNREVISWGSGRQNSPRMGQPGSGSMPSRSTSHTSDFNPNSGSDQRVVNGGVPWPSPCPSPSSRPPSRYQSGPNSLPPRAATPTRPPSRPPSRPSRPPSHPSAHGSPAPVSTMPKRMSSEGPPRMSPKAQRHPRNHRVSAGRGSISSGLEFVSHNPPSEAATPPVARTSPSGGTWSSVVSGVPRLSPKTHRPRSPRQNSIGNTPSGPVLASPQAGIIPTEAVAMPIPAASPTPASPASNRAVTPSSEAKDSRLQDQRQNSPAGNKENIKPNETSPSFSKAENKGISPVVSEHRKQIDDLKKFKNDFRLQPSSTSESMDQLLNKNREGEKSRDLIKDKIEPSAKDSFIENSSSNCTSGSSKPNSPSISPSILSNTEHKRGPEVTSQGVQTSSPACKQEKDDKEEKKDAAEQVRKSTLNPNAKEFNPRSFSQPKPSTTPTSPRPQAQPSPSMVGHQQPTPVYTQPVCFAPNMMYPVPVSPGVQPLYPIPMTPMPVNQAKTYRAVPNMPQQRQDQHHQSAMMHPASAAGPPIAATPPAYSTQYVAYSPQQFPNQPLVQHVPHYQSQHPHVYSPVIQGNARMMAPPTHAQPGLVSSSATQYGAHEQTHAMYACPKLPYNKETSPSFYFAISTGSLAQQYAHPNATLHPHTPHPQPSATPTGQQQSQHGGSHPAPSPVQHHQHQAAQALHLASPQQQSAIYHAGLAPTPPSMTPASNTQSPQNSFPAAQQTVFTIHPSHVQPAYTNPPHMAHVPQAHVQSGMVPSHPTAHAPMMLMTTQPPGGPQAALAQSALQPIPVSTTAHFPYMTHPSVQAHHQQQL

SMILES | Potency
COCCNC(=O)c1c(N)n(/N=C/c2cccs2)c2nc3ccccc3nc12 | inactive
CCOC(=O)Cc1csc(NS(=O)(=O)c2ccc(SC)cc2)n1 | inactive
CCSc1nnc(NC(=O)c2ccc3ccccc3n2)s1 | 35.5 µM (active)
Cc1c2ccccc2nc2c(F)c(N(C)C)c(F)c(F)c12 | inactive
COc1ccc(C(=O)CC(SCC(NC(C)=O)C(=O)O)c2ccc(Cl)cc2)cc1OC (configuration not stated) | 31.6 µM (active)
Cc1cc(C)nc(Sc2ncnc(N)c2[N+](=O)[O-])n1 | 16.8 µM (active)
Cc1c2c(=O)n(-c3nc4ccccc4s3)nc-2cc(O)n1Cc1ccccc1 | inactive
CC(=O)Oc1ccc2c(c1)O/C(=C\c1ccncc1)C2=O | inactive
Nc1cccc2c1C(=O)N(CC(=O)NC13CC4CC(CC(C4)C1)C3)C2=O | inactive
O=C(Cc1csc(Nc2nc(S)nc3ccccc23)n1)N1CCN(c2cccc(Cl)c2)CC1 | inactive
Cn1c2ccccc2c2nnc(N/N=C/c3ccc(O)cc3)nc21 | inactive
COc1cccc(NC(=O)N(Cc2cn(C)c3ccccc23)C2CCCCCC2)c1 | 39.8 µM (active)
Cc1c(N(C(=O)Cc2cccs2)C2(C(=O)NC3CCCC3)CCCCC2)c(=O)n(-c2ccccc2)n1C | inactive
N#Cc1c(Cl)nc(-c2ccncc2)nc1-c1ccccc1 | inactive
CCCCCCc1cc2cc(-c3nnc(-c4cc(OC)c(OC)c(OC)c4)o3)c(=O)oc2cc1O | inactive
NC(=O)c1ccsc1NC(=O)COC(=O)CNC(=O)c1ccc(F)cc1 | inactive
CSc1ncc(C(=O)Nc2ccccc2Cl)c(C)n1 | inactive
c1ccc(-c2nnc(SCC3CCCCO3)nc2-c2ccccc2)cc1 (configuration not stated) | inactive
O=c1c2sccc2nc(SCc2cc(=O)n3cc(Cl)ccc3n2)n1Cc1ccccn1 | inactive
O=C(C=Cc1ccccn1)c1ccccc1O | 39.8 µM (active)
CC(=O)NC(=Nc1ccc(C)cc1Cl)Nc1nc(C)cc(C)n1 | inactive

SMILES | Potency
C/C(=N/NC(=O)c1sc(NS(=O)(=O)c2ccccc2)nc1C)c1sc(N)nc1C | inactive
Cc1c2c(n3c(nc4ccccc43)c1C#N)N(CCN1CCOCC1)CC2 | inactive
CC(C)c1cc(C(=O)N/N=C/C(Br)=C/c2ccccc2)[nH]n1 | 31.6 µM (active)
COC(=O)Cn1c2ccccc2c2nc3ccccc3nc21 | inactive
O=C(N/N=C\c1c(O)ccc2ccccc12)c1ccc(S(=O)(=O)N2CCCCC2)cc1 | inactive
CC(=O)c1c(COC(=O)c2ccc(C)cc2)nc2ccccc2[n+]1[O-] | inactive
COc1ccc(-c2nc(NC(=O)c3ccc(OCC(=O)Nc4ccc(F)cc4)c(OC)c3)sc2C)cc1 | 11.2 µM (active)
Cc1cccc(N(C(=O)c2nsc(Cl)c2Cl)C(C(=O)NC2CCCC2)c2ccc(O)cc2)c1C (configuration not stated) | 17.8 µM (active)
COc1ccc(OC)c(/C=C/C(=O)N(C)CC(=O)Nc2cc(C)ccc2C)c1 | inactive
CCCCN(CCCC)C(=O)c1cc2c(=O)n3cccc(C)c3nc2s1 | inactive
CCCNC(=O)c1ccc(SCC(=O)N(CC)CC)c([N+](=O)[O-])c1 | inactive
CCC(C)NC(=O)CN1C(=O)c2cccc3cccc1c23 (configuration not stated) | inactive
CS(=O)(=O)c1ccc(C(=O)OCC(=O)NC(=O)C2CCCCC2)cc1[N+](=O)[O-] | 35.5 µM (active)
O=C(O)c1c2c(nc3ccccc13)/C(=C/c1ccc(O)cc1)CC2 | inactive
COc1ccc(Cl)cc1CC1(C)C(=O)Nc2ccc(S(=O)(=O)NC3CCCCC3)cc21 (configuration not stated) | 35.5 µM (active)
Cc1ccc2oc3c(c(=O)c2c1)C(c1ccc(O)cc1)N(CCCN(C)C)C3=O (configuration not stated) | inactive
COc1cc(NS(=O)(=O)c2ccc3ccccc3c2)c2ncccc2c1 | inactive
CCCCc1c(-c2ccc(F)cc2)ncn1CCc1ccccc1OC | 31.6 µM (active)
C/C(=N\NC(=O)c1ccc(-n2cnnn2)cc1)c1ccc(Cl)cc1 | inactive
COc1cc2ccc(=O)oc2c(O)c1O | inactive
O=C(CCl)Nc1ccc(S(=O)(=O)NC2=NCCCCC2)cc1 | 13.4 µM (active)

SMILES | Potency
COc1cc(-c2cnc3c(NC(C)=O)cc(-c4ccc(N5CCN(C)CC5)cc4)cn23)cc(OC)c1OC | 39.8 µM (active)
Cc1ccccc1CN1CCN(Cc2cc3ccccc3o2)CC1CCO (configuration not stated) | 8.44 µM (active)
C=CS(=O)(=O)c1c2cc(OC)ccc2nc2ccc(OC)cc12 | inactive
Cc1c(NC(=O)COC(=O)/C=C/c2cccc(F)c2)c(=O)n(-c2ccccc2)n1C | inactive
COc1ccc(C(=O)O/N=C(\N)Cc2ccc(Cl)c(Cl)c2)cc1OC | 28.2 µM (active)
Cc1cc(/C=N/NC(=O)Cn2c3ccccc3c(=O)c3ccccc32)c(C)n1-c1ccccc1 | inactive
COc1cc(C(=O)NCC(c2ccco2)N2CCCC2)ccc1OCc1ccc(Cl)cc1Cl (configuration not stated) | 35.5 µM (active)
O=C(Cn1cnc2ccccc21)N1CCN(S(=O)(=O)c2ccccc2)CC1 | inactive
O=C(NC1CCN(Cc2ccccc2)CC1)c1ccc(Cn2c(=S)[nH]c3ccc(N4CCOCC4)cc3c2=O)cc1 | inactive
COc1ccc(C(NC(=O)C2CCN(CCOc3ccc(Cl)cc3Cl)CC2)c2ccccc2C)cn1 (configuration not stated) | 31.6 µM (active)
COc1ccc(C2=CC(c3ccco3)n3ncnc3N2)cc1 (configuration not stated) | inactive
Nc1c(C(=O)N2CCCC2)sc2nc3c(cc12)CCCCCC3 | inactive
O=C(O)c1cc2c(ncc3c(=O)n(-c4ccccc4)[nH]c32)s1 | inactive
N#CC1=C(c2ccccc2)/C(=C/c2ccccc2)OC1=O | 22.4 µM (active)
COc1ccccc1CN1CCc2c([nH]c3ccccc23)C1 | inactive
OCCN1CCN(c2ncnc3c2ncn3[C@H]2CN(Cc3ccc(-c4ccccc4)cc3)C[C@@H](CO)O2)CC1 | 39.8 µM (active)
COc1ccc(-c2cc(=O)oc3c4c(ccc23)OCN(Cc2cccc(OC)c2)C4)cc1 | inactive
CC1CCCCC1NC(=O)CCn1c(=S)[nH]c2ccccc2c1=O (configuration not stated) | inactive
COc1ccc(C(=O)N/N=C\c2coc3ccccc3c2=O)cc1 | inactive
COc1ccc(-n2c(N)c(C(=O)NCc3ccco3)c3nc4ccccc4nc32)cc1OC | inactive
